This is an account of results in PubChem BioAssay AID504339 (National Center for Advancing Translational Sciences (NCATS), 2011).

The whole screen tested about 390,000 compounds, of which about 17,000 (4.4%) were called active. Not shown: some 8% with an inconclusive outcome. Only a selection was taken, and actives are over-represented in it overall. Values without a mark were called inactive. Calls come from the whole dose curve; as a rule, active = well fitted inhibition curve with a large enough effect; inconclusive = small, poorly fitted or top-dose-only effect; inactive = no such curve, though single readings can be large or run the other way.
% is set by controls: 0 for no effect and ±100 for the full control effect; potency is the fitted concentration of half-maximal effect.

The target of this experiment is Lysine-specific demethylase 4A (Homo sapiens) (UniProt O75164). The experiment in a line: qHTS Assay for Inhibitors of JMJD2A-Tudor Domain. Note: nearly all actives have a fitted effect of over 50% in size. Particulars: AlphaScreen JMJD2A-Tudor / H3K4me3 peptide binding; series mostly up to 114 µM; activity change, negative = inhibition: at the top concentration.
Sequence of Lysine-specific demethylase 4A (Homo sapiens) (O75164 whole entry, looked up, the tested form may be a part): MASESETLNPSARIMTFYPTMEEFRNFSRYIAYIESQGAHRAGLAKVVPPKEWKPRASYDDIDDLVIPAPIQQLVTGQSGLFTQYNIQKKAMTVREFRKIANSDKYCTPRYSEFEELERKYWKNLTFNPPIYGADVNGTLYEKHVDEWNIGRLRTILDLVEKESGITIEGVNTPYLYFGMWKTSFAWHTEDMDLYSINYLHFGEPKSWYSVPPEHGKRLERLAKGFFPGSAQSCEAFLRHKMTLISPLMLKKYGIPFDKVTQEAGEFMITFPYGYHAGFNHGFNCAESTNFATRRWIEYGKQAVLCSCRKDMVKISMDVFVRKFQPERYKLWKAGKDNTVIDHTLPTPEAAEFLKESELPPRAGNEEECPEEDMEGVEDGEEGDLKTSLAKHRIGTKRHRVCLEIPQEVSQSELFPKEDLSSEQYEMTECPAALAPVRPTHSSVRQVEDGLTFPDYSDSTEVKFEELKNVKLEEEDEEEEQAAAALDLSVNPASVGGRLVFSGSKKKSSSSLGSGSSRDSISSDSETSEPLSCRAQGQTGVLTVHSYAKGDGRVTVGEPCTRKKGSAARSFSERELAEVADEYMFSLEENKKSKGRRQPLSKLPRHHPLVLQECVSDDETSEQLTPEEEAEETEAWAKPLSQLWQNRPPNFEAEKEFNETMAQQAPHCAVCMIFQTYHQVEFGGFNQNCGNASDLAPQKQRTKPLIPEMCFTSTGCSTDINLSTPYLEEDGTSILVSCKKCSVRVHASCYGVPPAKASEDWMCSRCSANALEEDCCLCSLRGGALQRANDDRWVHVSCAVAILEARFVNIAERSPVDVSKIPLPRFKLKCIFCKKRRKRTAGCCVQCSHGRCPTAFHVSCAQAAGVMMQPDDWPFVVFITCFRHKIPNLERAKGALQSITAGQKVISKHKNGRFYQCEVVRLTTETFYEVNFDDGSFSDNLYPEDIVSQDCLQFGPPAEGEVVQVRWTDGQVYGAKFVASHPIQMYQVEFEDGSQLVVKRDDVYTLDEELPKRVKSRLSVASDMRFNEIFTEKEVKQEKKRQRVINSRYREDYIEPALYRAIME
In the case of `Cc1ccc(S(=O)(=O)N2CCC(C(=O)N3CCCCCCC3)CC2)cc1`, the “activity change, negative = inhibition” value was -7.56%.
Consider `COCCn1c(CCC(=O)Nc2cc(C)ccc2C)nc2cccnc21`, for which the “activity change, negative = inhibition” value was -15.1%.
On to `CCCCOc1ccc(C(C)(O)CCN2CCOCC2)cc1` (centres undefined), for which the “activity change, negative = inhibition” value is -11.1%.
Take `COc1cccc(CN2CCc3nc(SCC(=O)Nc4ccccc4)[nH]c(=O)c3C2)c1`: the “activity change, negative = inhibition” value is -12.3%.
For `COc1ccc(-c2nc3ccccc3n2CCC(C)C)cc1OC`, the “activity change, negative = inhibition” value is 0.744%.
On to `Cc1ccc(CN2C(=O)N/C(=C/c3cc(C)n(-c4ccccn4)c3C)C2=O)cc1`, for which the “activity change, negative = inhibition” value was -23%.
Still for that read-out and setting: under `CCOc1ccc(N2C(=O)CN(c3cccc4ccccc34)C2=S)cc1` stands 1.34%.
For the compound `CC(=O)N1CCN(CC(c2ccccc2)c2ccccc2)CC1`, the “activity change, negative = inhibition” value was -9.23%.
As to `O=c1n(Cc2cccc(C(F)(F)F)c2)c2ccccc2c2nc(-c3ccccc3)nn12`, the “activity change, negative = inhibition” value is -7.28%.
Still for that read-out and setting: under `COc1ccc(NC(=O)CSc2nncc(=O)n2N)cc1OC` stands -11%; under `Cc1c(Cl)cccc1NC(=O)C1CCCN(c2ncnc3onc(C)c23)C1` (centres undefined), -4.85%.
As to `O=C(NCCSc1ccccc1)c1ccco1`, the “activity change, negative = inhibition” value is -3.79%.
With `Cc1ccccc1Cn1nc(C)c(NC(=O)c2cc(-c3ccc(F)cc3)on2)c1C`, the “activity change, negative = inhibition” value was -2.73%.
In the case of `COc1ccc(C/C(C)=N/NC(=O)c2cc(C)oc2C)cc1`, the “activity change, negative = inhibition” value is -18.9%.
`CCOC(=O)c1ccccc1NC(=O)c1sc2nc(-c3ccc(F)cc3)cn2c1C`: the “activity change, negative = inhibition” value is -18.2%.
`COc1ccccc1-n1cn[nH]c1=S`: the Potency is 25.1 µM (active).
As for `CCOn1c(=O)c(=O)n(O)c2ccccc21`, the Potency is 44.7 µM (active).
Turning to `Cc1cccc(OCC(O)CN2CCN(CCN3C(=O)c4cccc5cccc(c45)C3=O)CC2)c1C` (centres undefined), the Potency is 39.8 µM (active).
As to `O=C(COC(=O)C1CCCO1)Nc1nc(-c2ccc(F)cc2)cs1` (centres undefined), the “activity change, negative = inhibition” value was -6.9%.
Take `Cc1ccccc1NC(=O)c1c(NC(=O)c2ccccc2F)sc2c1CCC(C)C2` (centres undefined): the “activity change, negative = inhibition” value is 7.27%.
Take `Cc1ccc(Cl)cc1N1CCN(C(=O)c2cnc3c(-c4ccc(F)cc4)c(C)nn3c2C)CC1`: the “activity change, negative = inhibition” value was -1%.
With `Oc1ccccc1CN1CCN(C(c2ccccc2)c2ccccc2)CC1`, the Potency is 56.2 µM (active).
With `COc1cc(NC(=O)c2cc(C3CC3)nc3c2c(C)nn3-c2ccccc2)cc(OC)c1`, the “activity change, negative = inhibition” value was -10.4%.
In the case of `Cc1cc(C)cc(NC(=O)c2cnc3sc(N4CCCC4)nn3c2=O)c1`, the “activity change, negative = inhibition” value was -29.7%.
With `COc1ccc(CCNC(=O)Cn2c(=O)cc(C(F)(F)F)c3c(C)nn(C)c32)c(OC)c1`, the “activity change, negative = inhibition” value is -5.33%.
With `N#Cc1nc(Nc2cc(F)cc(Cl)c2)nc(NC2CCCC2)n1`, the “activity change, negative = inhibition” value was -3.42%.
As for `CCc1ccccc1OCCSc1nc(-c2cccs2)nc2cc(=O)[nH]n12`, the “activity change, negative = inhibition” value is -14.3%.
Turning to `Cc1cc(F)ccc1S(=O)(=O)N1CCCOC1CNC(=O)C(=O)NCCC1=CCCCC1` (centres undefined), the “activity change, negative = inhibition” value is -9.67%.
Take `COc1ccc(NC(=O)C2C3C=CC(C3)C2C(=O)NCc2ccccn2)c(OC)c1` (centres undefined): the Potency is 50.1 µM (active).
Regarding `CCOc1ccc(S(=O)(=O)c2cn(Cc3ccccc3)c3ccc(OCC)cc3c2=O)cc1`, the “activity change, negative = inhibition” value is -4.3%.
Turning to `Oc1ccccc1/C=N/n1c(-c2cccs2)n[nH]c1=S`, the Potency was 22.4 µM (active).
Turning to `CC(Nc1ccc([N+](=O)[O-])cc1[N+](=O)[O-])c1ccccc1` (centres undefined), the Potency is 12.6 µM (active).
For `N#Cc1nc(/C=C/c2ccc(F)cc2)oc1NCc1ccc(F)cc1`, the “activity change, negative = inhibition” value was -8.8%.
On to `Cc1cc(C)c(NC(=O)CN2C(=O)c3cccnc3Oc3ccc(Cl)cc32)c(C)c1`, for which the “activity change, negative = inhibition” value was -7.26%.
On to `COc1cccc2cc(-c3nc(Cl)c4c5c(sc4n3)CC(C)CC5)c(=O)oc12` (centres undefined), for which the “activity change, negative = inhibition” value was -4.78%.
On to `COc1cccc(N=C2SC(C(=O)Nc3cccc(Cl)c3)CC(=O)N2C)c1` (centres undefined), for which the “activity change, negative = inhibition” value was -17%.
As for `Cc1ccc(C)c(Oc2c(C(F)(F)F)oc3c(CN4CCN(C)CC4)c(O)ccc3c2=O)c1`, the “activity change, negative = inhibition” value is -15.4%.
Turning to `CC/C=C/C(=O)N1CC2(CC(c3cccc(NC(=O)CC)c3)=NO2)C[C@H]1C(N)=O` (some centres undefined), the “activity change, negative = inhibition” value is -15.5%.
Take `Cc1ccc2[nH]c3c(=O)n(CC(=O)NC(C)C)ncc3c2c1`: the “activity change, negative = inhibition” value was -6.8%.
For `CCCN(CCC)S(=O)(=O)c1ccc(C(=O)Nc2sc3c(c2C(=O)OC)CCN(CC)C3)cc1`, the “activity change, negative = inhibition” value is -9.17%.
Turning to `Cc1nc(SCC(=O)Nc2ccc(C(=O)O)cc2)n[nH]1`, the “activity change, negative = inhibition” value is -1.03%.
As for `Cc1cccc(C(CC(=O)NCC2(c3ccccc3)CCCC2)c2ccccc2)c1O` (centres undefined), the “activity change, negative = inhibition” value is -5.84%.
For the compound `COCCCNCC(=O)Nc1sc(C)c(C)c1C(=O)OC`, the Potency was 28.2 µM (active).
Take `Cc1nn(-c2ccc(N3CCCCC3)nn2)c(C)c1CCC(=O)NCc1ccccc1F`: the “activity change, negative = inhibition” value was -25%.
With `COc1cc(/C=C2\SC(=S)N(Nc3ncc(C(F)(F)F)cc3Cl)C2=O)cc(OC)c1OC`, the Potency is 44.7 µM (active).
`CCCCN(C)S(=O)(=O)c1ccc(C(=O)Nc2sc3c(c2C(N)=O)CC(C)(C)NC3(C)C)cc1`: the “activity change, negative = inhibition” value is -27.5%.
As to `CC(C)CCNC(=O)CSc1nc2ccccc2nc1Cc1ccc(Cl)cc1`, the “activity change, negative = inhibition” value was -8.77%.
Take `O=C(CN1C(=O)c2ccc([N+](=O)[O-])cc2C1=O)Nc1nnc(C2CC2)s1`: the Potency is 79.4 µM (active).
For `Cc1n[nH]c(=O)n1-c1ccc(C(C)C)cc1`, the “activity change, negative = inhibition” value was -2.28%.
